# TrxR1 substrate = qHTS Assay for Substrates of Mammalian Selenoprotein Thioredoxin Reductase 1 (TrxR1): qHTS. Thioredoxin reductase 1, cytoplasmic (Rattus norvegicus), O89049. purified TrxR1 substrate turnover, NADPH consumption readout. Potency, µM (titrated, usually from 114 µM), inactives show top-dose activity change, negative = substrate turnover. 0.01% of 390,000 active. AID 588456, 2011; note: nearly all actives have a fitted effect of over 50% in size
#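 Rat TrxR1, dispensed at 90 nM, was prereduced with 400 uM NADPH (final) for 5 min at ~22 deg C, then incubated with compound 15 min before 400 uM selenite. A first-read NADPH fluorescence drop versus no-compound background flagged substrates.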
# USP2a block = qHTS Assay for Inhibitors of Ubiquitin-specific Protease USP2a Using CHOP2 as the Reporter | Ubiquitin carboxyl-terminal hydrolase 2 (Homo sapiens), O75604 | USP2 core, Ub-CHOP2 coupled fluorogenic reporter, 485/531 | Potency, µM (highest dose often 38.3 µM), inactives show top-dose activity change, negative = inhibition, usual class: inhibitors | 0.01% of 330,000 active;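 note: plate controls were DMSO wells for no effect and full inhibition by NEM control for full effect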
#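 Cell-free coupled assay: 10nM USP2 core preincubated 30min RT with compound in Tris-HCl pH 8.0/CaCl2/CHAPS buffer, then 25nM Ub-CHOP2 and 25nM reporter substrate; fluorescence (Ex 485/Em 531) read after 60min RT, normalized to NEM inhibition, concentration-response curves fitted.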
# TrxR1 inh = qHTS Assay for Inhibitors of Mammalian Selenoprotein Thioredoxin Reductase 1 (TrxR1): qHTS. Thioredoxin reductase 1, cytoplasmic (Rattus norvegicus), O89049. recombinant rTrxR1, NADPH fluorescence consumption, selenite substrate. Potency, µM (series often up to 114 µM), inactives show top-dose activity change, negative = inhibition, hits mostly inhibitors. 1% of 390,000 active. AID 588453, 2011; note: nearly all actives have a fitted effect of over 65% in size
#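 Rat TrxR1 (90 nM in the dispensed reagent) was pre-reduced with 400 uM NADPH for 5 min at room temperature, then incubated with compound for 15 min. After 400 uM selenite was added, NADPH fluorescence (Ex 340/Em 450 nm) was followed for 8 min.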
# Eya2 phos inh = qHTS Assay for Inhibitors of the Phosphatase Activity of Eya2 | Protein phosphatase EYA2 (Homo sapiens), O00167 | recombinant Eya2, OMFP fluorescence dephosphorylation (OMFP is methylfluorescein phosphate) | Potency, µM (top dose mostly 76.9 µM), for the others: at the top dose activity, negative = inhibition, actives largely listed as inhibitors | 0.006% of 330,000 active
# Target sequence (O00167 whole entry, looked up): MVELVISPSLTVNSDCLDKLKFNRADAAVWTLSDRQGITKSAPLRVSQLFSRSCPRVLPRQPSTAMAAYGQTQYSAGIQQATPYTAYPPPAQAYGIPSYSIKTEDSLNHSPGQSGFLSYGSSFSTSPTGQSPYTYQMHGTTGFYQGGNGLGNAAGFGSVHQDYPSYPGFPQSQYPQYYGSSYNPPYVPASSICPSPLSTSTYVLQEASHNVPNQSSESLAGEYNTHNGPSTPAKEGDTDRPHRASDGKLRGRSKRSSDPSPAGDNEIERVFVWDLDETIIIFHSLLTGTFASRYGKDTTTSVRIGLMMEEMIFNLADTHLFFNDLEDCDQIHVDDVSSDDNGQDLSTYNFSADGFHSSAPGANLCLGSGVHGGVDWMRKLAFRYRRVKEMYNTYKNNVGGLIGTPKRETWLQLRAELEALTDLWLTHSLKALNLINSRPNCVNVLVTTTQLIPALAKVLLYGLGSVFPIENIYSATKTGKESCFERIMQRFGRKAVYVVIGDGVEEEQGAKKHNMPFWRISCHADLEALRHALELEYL
#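 Eya2 protein (added as 0.2 uM solution) was preincubated with compound for 10 min at ambient temperature in 50 mM HEPES pH 7.5, 50 mM NaCl, 5 uM MgCl2, 0.05% BSA, 1 mM DTT. OMFP (added at 50 uM) then reacted 10 min; fluorescence read at 485/525 nm.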
# RGS4 inhibitor = Inhibitors of Regulator of G Protein Signaling (RGS) 4: qHTS | Regulator of G-protein signaling 4 (Homo sapiens), P49798 | Transcreener GDP fluorescence polarization, RGS4-accelerated GTP hydrolysis | Potency, µM (top dose mostly 114 µM), without a hit: top-dose activity change, negative = inhibition, most hits filed as inhibitors | 0.039% of 390,000 active | AID 504845, 2011; note: nearly all actives have a fitted effect of over 75% in size
# Target sequence (P49798 whole entry, looked up): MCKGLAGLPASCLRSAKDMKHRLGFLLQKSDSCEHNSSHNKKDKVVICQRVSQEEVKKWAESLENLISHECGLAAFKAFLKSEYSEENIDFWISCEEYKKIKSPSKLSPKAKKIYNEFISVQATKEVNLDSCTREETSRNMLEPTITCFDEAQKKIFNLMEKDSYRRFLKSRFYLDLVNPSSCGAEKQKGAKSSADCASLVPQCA
#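 MLSMR compounds (23 nl, pin-transferred) preincubated 10 min at room temperature with a 500nM (2x) first reagent, then RGS4 at 900nM (2x) plus Transcreener GDP mix added; fluorescence polarization (620/688 nm) read before and after 90 min at 30 °C.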
# GALK inh = qHTS Assay for Inhibitors of Human Galactokinase (GALK). Purified GALK, Kinase-Glo residual ATP luminescence. AID 1868, 2009. Potency, µM (series often up to 57.5 µM), inactives show at the highest dose activity change, negative = inhibition, usual class: inhibitors. 0.007% of 270,000 active
#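 Human GALK (5 nM) with 35 uM ATP and 100 uM galactose in 20 mM HEPES pH 8.0, 5 mM MgCl2, 60 mM NaCl, 1 mM DTT, 0.01% BSA. After 1 h at room temperature, leftover ATP was read by Kinase-Glo Plus luminescence.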
# Starred values were filed as active, the others as inactive; i = inactive; ? = inconclusive; / = no result given; ! = not active in a repeat; [ ] = dose if it differs, or a comment. A selection: hits, their analogues and other compounds. The true share with any hit is near 1%. Calls come from the whole dose curve; as a rule, active = well fitted curve in the direction sought with a large enough effect; inconclusive = small, poorly fitted or top-dose-only effect, or another doubt; inactive = no such curve, though single readings can be large; an effect the other way counts as inactive or inconclusive. Unless noted, % is set by controls: 0 for no effect and ±100 for the full control effect; potency is the fitted concentration of half-maximal effect.
SMILES,TrxR1 substrate,USP2a block,TrxR1 inh,Eya2 phos inh,RGS4 inhibitor,GALK inh
COc1c(C)cc(Br)cc1C(=O)Nc1ccc(-c2nc3ncccc3o2)cc1,448%,/,i,/,-14%,/
CC(=O)OCC1=C(C(=O)O)N2C(=O)[C@@H](NC(=O)CCC[C@@H](N)C(=O)O)[C@H]2SC1,-3%[57.1 µM],/,-13%[57.1 µM],4%,-7%[56.9 µM],/
CCOc1ccc(-n2c(/C=C/c3ccccc3)nc3ccccc3c2=O)cc1,-5%[57.1 µM],/,-3%[57.1 µM],/,12%,/
CCOC(=O)C1CCN(/C=C2/C(=O)NC(=S)N(c3ccccc3F)C2=O)CC1,-1%,2%,0%,4%,-25%,-2%
COc1cc(/C=C2/C(=O)NC(=O)N(c3ccccc3)C2=O)ccc1O,-20%,5%,45µM*,2%,?,/
CCn1nc(/C=C/c2ccccc2)nc2c(=O)n(C)c(=O)nc1-2,16µM*,-1%,?,-1%,-15%,5%
O=C1NC(=O)N(c2ccccc2)C(=O)/C1=C/c1coc2ccc(O)cc2c1=O,-2%,6%,22µM*,18%,?,5%
C[C@@H]1C[C@H]2OC(=O)C3(CO3)[C@H]2[C@H](O)[C@]2(C)C(=O)C3OC3[C@@H]12 (stereo partly specified),/,7%,/,-6%,/,-7%
CCOC(=O)c1cc(CC)sc1/N=C/C1C(=O)NC(=S)NC1=O,-1%,-1%,8.9µM*,2%,-52%,9%
COc1ccc2c(c1)CCC1C2CC[C@@]2(C)C1CC[C@@H]2NCCCCCCN1C(=O)C=CC1=O (stereo partly specified),8%[57.1 µM],/,?,3%,-6%[56.9 µM],/
CC[C@@H](CO)Nc1nc(NCc2ccccc2)c2ncn(C(C)C)c2n1,1%[57.1 µM],/,5%[57.1 µM],3%,-10%[56.9 µM],/
N[C@@H](Cn1oc(=O)[nH]c1=O)C(=O)O,15%[57.1 µM],/,22%[57.1 µM],4%,?,/
CCCN1CCCC(c2cccc(O)c2)C1 (stereo unspecified),/,/,0%,/,/,/
CCOP(=O)(OCC)C(O)c1cccc([N+](=O)[O-])c1 (stereo unspecified),0%,3%,-77%[57.1 µM],5%,-40%,3%
Brc1c(Br)c(Br)c2n[nH]nc2c1Br,14%[57.1 µM],/,15%[57.1 µM],17%,?,/
On1ccccc1=S,-6%,0%,?,5%,-113%,/
O=C1NC(=O)N(Cc2ccco2)C(=O)/C1=C/c1ccc(-c2cccc([N+](=O)[O-])c2)o1,-4%,2%,40µM*,-5%,?,0%
C=C1C(=O)O[C@@H]2C[C@@H](C)[C@@H]3C=CC(=O)[C@@]3(C)[C@@H](O)[C@H]12,2%,10%,?,-11%,21µM*,-5%
COc1cccc(N2C(=O)/C(=C/c3ccc(C)o3)C(=O)NC2=S)c1,-1%,0%,25µM*,2%,?,/
N.N.N.N.N.N.N.N.N.N.N.N.N.N.O.O.[Ru+4].[Ru+5].[Ru+5],?,/,?,?,19µM*,/
Cl.Cl.Cl.Cl.Cl.Cl.N.N.N.N.NNNNN.NNNNN.O.O.[Ru].[Ru].[Ru],/,/,/,/,i,/
N[C@@H](Cn1ccc(=O)n(Cc2ccc(C(=O)O)cc2)c1=O)C(=O)O,/,/,/,/,8.4µM*,/
COc1ccc(/C=C2/C(=O)NC(=O)N(c3ccccc3)C2=O)cc1CN1C(=O)c2ccccc2C1=O,3%,8%,25µM*,2%,?,3%
CN(C)[C@@H]1C(=O)C(C(N)=O)=C(O)[C@@]2(O)C(=O)C3=C(O)c4c(O)cccc4[C@@](C)(O)[C@H]3[C@H](O)[C@@H]12,1%,?,35µM*!,18%,?,0%
COc1ccc(N2C(=O)/C(=C/c3cccs3)C(=O)NC2=S)cc1,-2%[57.1 µM],3%,7.9µM*,0%,?,/
SMILES,TrxR1 substrate,USP2a block,TrxR1 inh,Eya2 phos inh,RGS4 inhibitor,GALK inh
NCCc1cc(O)c(O)cc1O,-9%,/,56µM*,/,?,/
Cc1ccc(/C=C2\C(=O)NC(=S)N(c3ccc(F)cc3)C2=O)s1,-16%[57.1 µM],-1%,10µM*,-7%,?,1%
c1ccc2sc(C3(NCC4CC4)CCCCC3)cc2c1,/,/,/,/,i,/
COc1cccc(N2C(=O)NC(=O)/C(=C/c3ccc4c(c3)Cc3ccccc3-4)C2=O)c1,14%,0%,14µM*,7%,?,6%
CCN(CC)c1ccc(/C=C2/C(=O)NC(=O)N(Cc3ccco3)C2=O)cc1,-7%,5%,35µM*,0%,?,0%
CCOc1cc(/C=C2/C(=O)NC(=O)N(c3ccc(CC)cc3)C2=O)ccc1OC(=O)c1cccs1,-3%,1%,18µM*,0%,?,-4%
COc1ccc(N2C(=O)/C(=C/c3ccc(N(C)C)o3)C(=O)NC2=S)cc1,-10%,9%,?,7%,-40%,-1%
Oc1ccc2c3c1O[C@H]1c4c(c5ccccc5n4Cc4ccccc4)C[C@@]4(O)C(C2)N(CC2CC2)CC[C@]314,/,/,/,/,i,/
Cc1cc(/C=C2/C(=O)NC(=O)N(Cc3ccco3)C2=O)c(C)n1-c1ccccc1,-21%[57.1 µM],2%,-43%,3%,?,1%
CN(C)c1ccc(/C=C2/C(=O)NC(=O)N(Cc3ccco3)C2=O)cc1,-15%,1%,50µM*,5%,?,0%
O=C(CCl)Nc1nccs1,0%,1%,13µM*,-8%,15%,/
CC(C)(C)C(=O)OC1=CN(Cc2ccccc2)S(=O)(=O)c2ccccc21,4%,/,28%,/,?,/
CCOc1cccc(N2C(=O)/C(=C/c3ccco3)C(=O)NC2=S)c1,1%,4%,?,?,?,-2%
O=C(O)c1cc[c]([Hg][Cl])cc1,12%[57.1 µM],-2%,0.35µM*,-1%,6.7µM*!,/
COc1ccc(C(=O)O)cc1OC,4%,/,10%,/,11%,/
Cc1ccc(/C=C2\C(=O)NC(=S)N(c3ccccc3F)C2=O)s1,-9%,-2%,13µM*,-12%,?,-3%
CCn1nc(-c2cccs2)nc2c(=O)n(C)c(=O)nc1-2,45µM*,0%,?,?,-33%,1.3µM*
